The results in this text go back to PubChem BioAssay (NCATS).

Results filed as inconclusive are left out. Entries that show only a call come without a potency. Unmarked numbers belong to inactive results. Activity calls are given as the source filed them. Calls follow the shape of the full dose curve.

The target of the assay is Nucleoprotein (Lymphocytic choriomeningitis virus (strain Armstrong)) (UniProt P09992). The assay is described as follows: qHTS for Inhibitors of the Functional Ribonucleoprotein Complex (vRNP) of Lymphocytic Choriomeningitis Arenaviruses (LCMV): LCMV Primary Screen - GLuc reporter signal (AID 1347086). Also: nearly all actives have a fitted effect of over 70% in size. The note with it: LCMV minigenome vRNP cell assay, Gaussia luciferase reporter; series mostly up to 57.5 µM; activity change, negative = inhibition: at the top concentration.
Sequence of Nucleoprotein (Lymphocytic choriomeningitis virus (strain Armstrong)) (P09992 whole entry, looked up): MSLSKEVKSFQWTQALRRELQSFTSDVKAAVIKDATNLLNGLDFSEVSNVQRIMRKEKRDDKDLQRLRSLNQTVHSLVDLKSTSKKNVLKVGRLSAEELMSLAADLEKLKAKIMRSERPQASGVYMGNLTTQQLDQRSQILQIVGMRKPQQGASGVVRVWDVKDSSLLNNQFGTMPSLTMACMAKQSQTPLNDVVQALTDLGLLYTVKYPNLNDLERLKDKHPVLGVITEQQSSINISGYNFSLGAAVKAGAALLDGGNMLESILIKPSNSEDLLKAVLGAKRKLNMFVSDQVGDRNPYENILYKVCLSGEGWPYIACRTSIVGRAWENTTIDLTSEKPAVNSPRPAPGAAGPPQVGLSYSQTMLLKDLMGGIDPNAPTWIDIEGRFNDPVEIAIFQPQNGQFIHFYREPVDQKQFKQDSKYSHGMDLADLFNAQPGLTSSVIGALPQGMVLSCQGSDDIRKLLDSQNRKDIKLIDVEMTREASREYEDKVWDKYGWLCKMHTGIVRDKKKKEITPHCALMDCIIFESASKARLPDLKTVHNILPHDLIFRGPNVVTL
Take `CC/C=C(\C(=O)N[C@@H]1C(=O)N2C(C(=O)OCOC(=O)C(C)(C)C)=C(COC(N)=O)CS[C@H]12)c1csc(N)n1`: the Potency entry was “inactive”.

As to `COC(=O)C(c1ccccc1Cl)N1CCc2sccc2C1` (stereo not given), the “activity change, negative = inhibition” value was 19.2%.

`Cc1cc2c(s1)Nc1ccccc1N=C2N1CCN(C)CC1`: the Potency result was “inactive”.

In the case of `CC(C)NC[C@@H](O)COc1ccc(CC(N)=O)cc1`, the “activity change, negative = inhibition” value was 4.07%.

With `COC(=O)N[C@H](C(=O)N[C@@H](Cc1ccccc1)[C@@H](O)CN(Cc1ccc(-c2ccccn2)cc1)NC(=O)[C@@H](NC(=O)OC)C(C)(C)C)C(C)(C)C`, the Potency result is “inactive”.

For `CN1CCC[C@@H]1Cc1c[nH]c2ccc(CCS(=O)(=O)c3ccccc3)cc12`, the “activity change, negative = inhibition” value is 12%.

For the molecule `COc1cc(NC(C)CCCN)c2ncccc2c1` (stereo not given), the “activity change, negative = inhibition” value is -32%.

For the molecule `O[C@@H](CNC[C@H](O)[C@H]1CCc2cc(F)ccc2O1)[C@@H]1CCc2cc(F)ccc2O1`, the Potency result is “inactive”.

`CCC1C(=O)OCC1Cc1cncn1C` (stereo not given): the Potency result was “inactive”.

On to `CC(C)[N+](C)(CCOC(=O)C1c2ccccc2Oc2ccccc21)C(C)C`, for which the Potency entry was “inactive”.

Regarding `OC(Cn1cncn1)(Cn1cncn1)c1ccc(F)cc1F`, the Potency entry was “inactive”.

Take `C[C@]12CC[C@@H]3c4ccc(O)cc4C[C@@H](CCCCCCCCCS(=O)CCCC(F)(F)C(F)(F)F)[C@H]3[C@@H]1CC[C@@H]2O` (stereo not given in full): the “activity change, negative = inhibition” value is 6.26%.

With `NC(=O)C(c1ccccc1)(c1ccccc1)[C@@H]1CCN(CCc2ccc3c(c2)CCO3)C1`, the “activity change, negative = inhibition” value was 11.3%.

In the case of `Cc1ccc(-n2[nH]c(C)c(N=Nc3cccc(-c4cccc(C(=O)O)c4)c3O)c2=O)cc1C`, the “activity change, negative = inhibition” value is 16.1%.

As to `CN(C)CCC=C1c2ccccc2C=Cc2ccccc21`, the Potency result was “inactive”.
